Laboratory results published in the supplement of paper PMC9446081.
± gives the standard deviation of the averaged measurements.

molecular target: MurC (UniProt C4ZRI6); test: relative enzymatic activity vs untreated control (fraction); higher = less inhibition; conditions: 100 µM; incubation time: 2 h at 37 C
Experimental: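 In vitro enzymatic inhibition assays (ProFoldin kits) for 12 purified essential E. coli enzymes or complexes, each treated with 218 active antibacterial compounds at 100 µM for 2 h at 37°C. Read-outs were fluorescence or absorbance (phosphate detection, dye binding), converted to activity via standard curves and expressed relative to untreated DMSO controls.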

Chain of MurC (C4ZRI6 whole entry, looked up): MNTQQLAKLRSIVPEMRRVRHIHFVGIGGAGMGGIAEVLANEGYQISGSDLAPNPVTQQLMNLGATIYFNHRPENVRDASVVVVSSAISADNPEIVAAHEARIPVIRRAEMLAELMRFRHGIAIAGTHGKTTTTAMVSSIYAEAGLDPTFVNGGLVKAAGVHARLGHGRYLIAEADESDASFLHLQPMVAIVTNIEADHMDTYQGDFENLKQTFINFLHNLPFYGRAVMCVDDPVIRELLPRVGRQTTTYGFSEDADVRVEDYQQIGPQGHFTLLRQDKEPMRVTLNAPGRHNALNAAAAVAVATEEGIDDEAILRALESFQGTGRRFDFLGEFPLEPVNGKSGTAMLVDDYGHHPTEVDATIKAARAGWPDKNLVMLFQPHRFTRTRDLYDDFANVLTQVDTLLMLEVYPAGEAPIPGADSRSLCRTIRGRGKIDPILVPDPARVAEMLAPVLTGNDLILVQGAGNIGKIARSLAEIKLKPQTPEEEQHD

Row | Structure (SMILES) | relative enzymatic activity
1 | Cc1c(N)nc([C@H](CC(N)=O)NC[C@@H](N)C(N)=O)nc1C(=O)N[C@H](C(=O)N[C@@H](C)[C@H](O)[C@@H](C)C(=O)N[C@@H](C(=O)NCCc1nc(-c2nc(C(=O)NCCC[S+](C)C)cs2)cs1)[C@@H](C)O)[C@@H](O[C@H]1O[C@H](CO)[C@H](O)[C@@H](O)[C@H]1O[C@H]1O[C@H](CO)[C@@H](O)[C@H](OC(N)=O)[C@@H]1O)c1c[nH]cn1 | 0.895 ± 0.017
2 | O=[N+]([O-])c1ccc(N(CCO)CCO)c2c1no[n+]2[O-] | 0.936 ± 0.055
3 | CCCCCCCCCCCCCCCC[N+](C)(C)C.[Br-] | 0.492 ± 0.29
4 | CN(C)[C@@H]1C(=O)[C@H](C(N)=O)C(=O)[C@@]2(O)C(=O)[C@@H]3C(=O)c4c(O)cccc4[C@@](C)(O)[C@H]3C[C@@H]12 | 1 ± 0.031
5 | O=C1C=C2C(=CCOC2O)O1 (centres undefined) | 1.06 ± 0.07
6 | C[CH2][Hg][S]c1ccccc1C(=O)[O-].[Na+] | 1.17 ± 0.085
7 | CCCCCCCCCCCCCCCC[n+]1ccccc1 | 0.754 ± 0.24
8 | CN1C(=O)[C@]23CC4=CC=C[C@H](O)[C@H]4N2C(=O)[C@@]1(CO)SS3 | 0.8476 ± 0.0014
9 | CC(=O)[O][Hg][c]1ccccc1 | 1.69 ± 0.032
10 | CC(=O)Oc1ccc(Cl)c2cccnc12 | 1.03 ± 0.041
11 | CNC1C(O)C(OC2C(N)CC(N)C(OC3OC(C(C)O)C(O)C(O)C3N)C2O)OCC1(C)O (centres undefined) | 1.03 ± 0.029
12 | O=[N+]([O-])C(Br)(CO)CO | 1.11 ± 0.12
13 | CCn1cc(C(=O)[O-])c(=O)c2cc3c(cc21)OCO3.[K+] | 0.977 ± 0.032
14 | CN[C@H]1C[C@@H](N)[C@H](O)[C@@H](O[C@@H]2O[C@H](CO)[C@H](O)[C@@H]3O[C@@]4(O[C@H]23)O[C@H]([C@@H](N)CO)[C@H](O)[C@H](O)[C@H]4O)[C@@H]1O | 1.04 ± 0.017
15 | COP(=S)(OC)Oc1cc(Cl)c(Cl)cc1Cl | 1.08 ± 0.024
16 | CCCCCCCCCCCCCCCC[n+]1ccccc1.[Cl-] | 0.264 ± 0.051
17 | CN(C)[C@@H]1C(=O)C(C(N)=O)=C(O)[C@@]2(O)C(O)=C3C(=O)c4c(O)cccc4[C@](C)(O)[C@H]3C[C@@H]12 | 1.017 ± 0.0095
18 | CN(C)[C@@H]1C(=O)[C@@H](C(N)=O)C(=O)[C@@]2(O)C(=O)[C@H]3C(=O)c4c(O)ccc(Cl)c4[C@@](C)(O)[C@H]3C[C@@H]12 | 1.08 ± 0.068
19 | [O-][n+]1ccccc1[S][Zn][S]c1cccc[n+]1[O-] | 1.21 ± 0.17
20 | O=S(=O)(O)O.Oc1cccc2cccnc12 | 1.08 ± 0.015
21 | Oc1cc(Cl)ccc1Oc1ccc(Cl)cc1Cl | 1.2 ± 0.16
22 | Cn1ncnc2c(=O)n(C)c(=O)nc1-2 | 0.99 ± 0.11
23 | Cc1nc2c(=O)n(C)c(=O)nc-2n(C)n1 | 1.06 ± 0.095
24 | Cc1c(N)nc([C@H](CC(N)=O)NC[C@@H](N)C(N)=O)nc1C(=O)N[C@H](C(=O)N[C@@H](C)[C@H](O)[C@@H](C)C(=O)N[C@@H](C(=O)NCCc1nc(-c2nc(C(=O)NCCC[S+](C)C)cs2)cs1)[C@@H](C)O)[C@@H](O[C@H]1O[C@H](CO)[C@H](O)[C@@H](O)[C@H]1O[C@H]1O[C@H](CO)[C@@H](O)[C@H](OC(N)=O)[C@@H]1O)c1cnc[nH]1 | 0.849 ± 0.025
